# Source: PubChem BioAssay
# Where “and” joins values, the source holds several entries; their conditions need not be identical. Equal values may be shown once. Unmarked numbers belong to inactive results. Results filed as inconclusive are left out. Calls of active or inactive are those of the source.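 Rule for the calls, unless noted: active = z-score of at least 1.8 in each of two replicates, scored against plate mean and spread of sample wells; inactive = the rest.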
# How the values were obtained:
# [1] = test system: Neuropilin-2 / VEGF-C interaction (human); experiment: inhibitors of NRP2–VEGF-C binding, biochemical, microplate binding format, z-score (AID 743281; call rule not given here); settings: microplate NRP2/VEGF-C binding assay; stronger effect = lower value
# [2] = test system: Aerobactin synthetase IucA (Klebsiella pneumoniae); experiment: IucA aerobactin synthetase inhibitors, biochemical, Tocris library, absorbance (AID 1345561; call rule not given here;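 note: 100% = enzyme without compound and 0% = no enzyme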); settings: purified IucA enzyme assay, absorbance (OD) read-out; stronger effect = lower value;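 tested at 8 µM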
# [3] = molecular target: NAD(+) hydrolase SARM1 (Homo sapiens) (UniProt Q6SZW1); experiment: SARM1 TIR NADase inhibitors, cell lysate, NAD-Glo luminescence (AID 1508614;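 active = compound whose remaining NAD level is above about 45 nM, limit read from the data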;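 note: higher remaining NAD means stronger inhibition of SARM1 NADase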); settings: SAM-TIR HEK293T lysate NADase, at 1 µM, stronger effect = higher value
# [4] = molecular target: Mitogen-activated protein kinase 7 (Homo sapiens) (UniProt Q13164); experiment: ERK5 transactivation activators in reporter cells, primary screen, cell-based, HTS (AID 1508626;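 active = luciferase signal above three times the same-plate solvent-only control wells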;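 note: luciferase driven by Gal4-ERK5 fusion binding five Gal4 sites before minimal TATA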); settings: HeLa Gal4-ERK5 transactivation, 18 h, at 5 µM, stronger effect = higher value
# [5] = viability rescue of complex I mutant cybrids, primary screen, cell-based, galactose medium, ATP luminescence (AID 1645843); settings: complex I mutant cybrid cells, 72 h, stronger effect = higher value;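 note: positive z means more ATP and so rescue of galactose-driven cybrid death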
# [6] = growth inhibition of DIPG glioma cells, dose response, cell-based, SU-DIPG-XIII, MIPE4.0, CellTiter-Glo, qHTS (AID 1347061; cut-off not given, nearly all actives have AC50 up to about 37 µM;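 note: cells exposed to compound for 48 hours before readout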); settings: SU-DIPG-XIII viability, CellTiter-Glo ATP luminescence
# [7] = growth inhibition of DIPG glioma cells, dose response, cell-based, JHH-DIPG-1, MIPE4.0, CellTiter-Glo, qHTS (AID 1347062; cut-off not given, nearly all actives have AC50 up to about 27 µM); settings: JHH-DIPG-1 viability, CellTiter-Glo ATP luminescence
# [8] = growth inhibition of DIPG glioma cells, dose response, cell-based, SU-DIPG-IV, MIPE4.0, CellTiter-Glo, qHTS (AID 1347063; cut-off not given, nearly all actives have AC50 up to about 30 µM;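 note: compound exposure lasted 48 hours before the viability readout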); settings: SU-DIPG-IV viability, CellTiter-Glo ATP luminescence
# [9] = growth inhibition of DIPG glioma cells, dose response, cell-based, SU-DIPG-XIII, MIPE5.0, CellTiter-Glo, qHTS (AID 1347064; cut-off not given, nearly all actives have AC50 up to about 23 µM); settings: SU-DIPG-XIII viability, CellTiter-Glo ATP luminescence
# [10] = viability loss in pontine glioma line – cell-based, SU-DIPG-XXV, MIPE5.0, CellTiter-Glo, qHTS, dose response (AID 1347065; cut-off not given, nearly all actives have AC50 up to about 26 µM;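 note: cells exposed to compound for 48 hours before ATP readout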); settings: CellTiter-Glo ATP luminescence
# [11] = JHH-DIPG-1 glioma cell viability, MIPE5.0 library, CellTiter-Glo luminescence, qHTS (AID 1347067; cut-off not given, nearly all actives have AC50 up to about 26 µM;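 note: cells exposed to compound for 48 hours before readout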); settings: JHH-DIPG-1 glioma viability, CellTiter-Glo ATP luminescence
# [12] = SU-DIPG-XXV glioma cell viability, MIPE5.0 library, qHTS (AID 1347068; cut-off not given, nearly all actives have IC50 up to about 30 µM)
# [13] = SU-DIPG-VI glioma cell viability, MIPE4.0 library, CellTiter-Glo luminescence, qHTS (AID 1347066; cut-off not given, nearly all actives have AC50 up to about 30 µM;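 note: cells exposed to compound for 48 hours before readout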); settings: CellTiter-Glo ATP luminescence
# Sequence of Mitogen-activated protein kinase 7 (Homo sapiens) (Q13164 whole entry, looked up, the tested form may be a part): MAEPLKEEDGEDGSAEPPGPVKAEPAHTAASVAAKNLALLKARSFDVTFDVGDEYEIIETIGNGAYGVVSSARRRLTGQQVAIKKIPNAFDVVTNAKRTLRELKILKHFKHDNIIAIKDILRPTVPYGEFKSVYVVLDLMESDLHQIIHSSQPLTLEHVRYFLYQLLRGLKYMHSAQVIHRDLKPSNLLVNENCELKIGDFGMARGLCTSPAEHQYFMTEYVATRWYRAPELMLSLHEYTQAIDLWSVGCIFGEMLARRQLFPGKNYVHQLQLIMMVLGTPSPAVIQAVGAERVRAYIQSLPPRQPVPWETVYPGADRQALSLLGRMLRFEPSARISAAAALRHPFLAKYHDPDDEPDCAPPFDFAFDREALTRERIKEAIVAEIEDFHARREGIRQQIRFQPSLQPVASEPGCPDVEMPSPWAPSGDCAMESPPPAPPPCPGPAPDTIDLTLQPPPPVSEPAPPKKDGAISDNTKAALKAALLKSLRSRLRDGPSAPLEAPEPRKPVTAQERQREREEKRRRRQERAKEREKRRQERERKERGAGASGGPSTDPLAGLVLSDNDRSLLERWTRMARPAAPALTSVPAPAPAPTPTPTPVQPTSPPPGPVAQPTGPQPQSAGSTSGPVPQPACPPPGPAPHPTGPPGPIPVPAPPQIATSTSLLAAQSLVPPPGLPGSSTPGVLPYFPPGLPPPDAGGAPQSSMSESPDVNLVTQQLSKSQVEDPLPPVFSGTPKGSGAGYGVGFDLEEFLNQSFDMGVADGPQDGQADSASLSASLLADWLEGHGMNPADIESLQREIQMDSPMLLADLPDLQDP
# Sequence of NAD(+) hydrolase SARM1 (Homo sapiens) (Q6SZW1 whole entry, looked up, the tested form may be a part): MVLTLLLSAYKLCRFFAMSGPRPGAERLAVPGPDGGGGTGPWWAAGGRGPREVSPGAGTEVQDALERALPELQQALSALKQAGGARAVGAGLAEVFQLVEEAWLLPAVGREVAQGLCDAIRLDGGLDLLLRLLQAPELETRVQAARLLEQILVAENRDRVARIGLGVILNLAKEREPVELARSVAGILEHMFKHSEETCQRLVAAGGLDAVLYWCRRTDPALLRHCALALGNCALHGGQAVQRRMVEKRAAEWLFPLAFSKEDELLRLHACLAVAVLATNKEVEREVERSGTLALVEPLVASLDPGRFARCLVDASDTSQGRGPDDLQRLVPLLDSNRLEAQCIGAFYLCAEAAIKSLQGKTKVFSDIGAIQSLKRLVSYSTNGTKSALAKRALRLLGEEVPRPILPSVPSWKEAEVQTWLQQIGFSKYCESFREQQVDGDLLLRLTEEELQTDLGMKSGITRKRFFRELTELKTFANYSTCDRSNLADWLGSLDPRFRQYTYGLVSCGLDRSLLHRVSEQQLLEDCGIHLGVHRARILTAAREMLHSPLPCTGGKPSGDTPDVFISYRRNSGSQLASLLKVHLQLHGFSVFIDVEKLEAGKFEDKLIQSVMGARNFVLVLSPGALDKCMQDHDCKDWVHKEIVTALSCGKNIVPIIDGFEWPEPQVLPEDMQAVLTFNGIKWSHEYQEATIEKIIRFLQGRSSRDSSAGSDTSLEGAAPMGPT
smiles,measurement,setting,value
CNCC[C@@H](Oc1ccccc1C)c1ccccc1,z-score,[1],0.0903
same,remaining activity,[2],96.2%
same,remaining NAD,[3],10 nM
same,luciferase signal,[4],64 AU
same,z-score,[5],-0.26
C/C(=C\C(=O)OCCCCCCCCC(=O)O)C[C@@H]1OC[C@H](C[C@@H]2O[C@H]2[C@@H](C)[C@H](C)O)[C@@H](O)[C@H]1O,remaining NAD,[3],10 nM
same,luciferase signal,[4],48 AU
same,z-score,[5],-1.42
COc1c(N2C[C@@H]3CCCN[C@@H]3C2)c(F)cc2c(=O)c(C(=O)O)cn(C3CC3)c12,z-score,[1],-1.5
same,outcome,[6],inactive
same,outcome,[7],inactive
same,outcome,[8],inactive
same,outcome,[9],inactive
same,outcome,[10],inactive
same,outcome,[11],inactive
same,outcome,[12],inactive
same,remaining NAD,[3],10 nM
same,luciferase signal,[4],64 AU
CSc1nc2cc(Oc3cccc(Cl)c3Cl)c(Cl)cc2[nH]1,z-score,[1],0.432
same,z-score,[5],-1.88
CC(=O)CCCCn1cnc2c1c(=O)n(C)c(=O)n2C,z-score,[1],-1.78
same,z-score,[5],0.63
O=C1c2c(O)cc(O)cc2O[C@H](c2ccc(O)c(O)c2)[C@H]1O,z-score,[1],-0.839
same,outcome,[7],inactive
same,outcome,[10],inactive
same,outcome,[13],inactive
same,outcome,[11],inactive
same,outcome,[12],inactive
CC(=O)C1(O)CCC2C3CC(C)C4=CC(=O)C=CC4(C)C3(F)C(O)CC21C (stereo unspecified),z-score,[5],-0.02
CN(C)C1C(=O)C(C(N)=O)=C(O)C2(O)C(=O)C3=C(O)c4c(O)ccc(Cl)c4C(O)C3CC12 (stereo unspecified),z-score,[5],-1.45
CC(=O)OCC(=O)C12OC3(CCCC3)OC1CC1C3CCC4=CC(=O)C=CC4(C)C3(F)C(O)CC12C (stereo unspecified),z-score,[5],-1.46
COc1ccnc(CS(=O)c2nc3cc(OC(F)F)ccc3[nH]2)c1OC (stereo unspecified),z-score,[1],0.437
same,z-score,[5],0.63
C=CCc1ccc(O)c(-c2ccc(O)c(CC=C)c2)c1,z-score,[1],-0.759
same,outcome,[6],inactive
same,AC50,[8],23.5 µM (active)
same,z-score,[5],-1.87
CC1c2cccc(O)c2C(O)=C2C(=O)C3(O)C(O)=C(C(N)=O)C(=O)C(N(C)C)C3C(O)C21 (stereo unspecified),outcome,[11],inactive
same,outcome,[12],inactive
same,z-score,[5],-1.48
Cc1onc(-c2ccccc2)c1C(=O)NC1C(=O)N2C1SC(C)(C)C2C(=O)O (stereo unspecified),z-score,[5],0.33 and 0.12
C[C@H]1[C@@H](OC(=O)CCC(=O)O)O[C@@H]2OC3(C)CC[C@H]4[C@H](C)CC[C@@H]1[C@@]24OO3,z-score,[1],-0.982
same,z-score,[5],-2.11
NC(Cc1cc(I)c(Oc2ccc(O)c(I)c2)c(I)c1)C(=O)O (stereo unspecified),z-score,[5],-1.5
CCOC(=O)CCC(=O)OC1C(OC2C(C)C(OC3CC(C)(OC)C(O)C(C)O3)C(C)C(=O)OC(CC)C(C)(O)C(O)C(C)C(=O)C(C)CC2(C)O)OC(C)CC1N(C)C (stereo unspecified),z-score,[5],0.77
CC1(C)SC2C(NC(=O)C(N)c3ccccc3)C(=O)N2C1C(=O)O (stereo unspecified),z-score,[5],0.46
